Screening results (PubChem BioAssay)
L3MBTL1 block = blocks human L3MBTL1; 0.66% of 230,000 active; Q9Y468; Potency, µM (series often up to 57.1 µM), inactives show at the highest dose activity, negative = inhibition, most hits filed as inhibitors; AlphaScreen L3MBTL1–H3K9me1 peptide binding; further: on the % scale 0 is the no-effect control and ±100 the full control effect; nearly all actives have a fitted effect of over 60% in size
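Read-out is AlphaScreen signal from streptavidin donor and nickel chelate acceptor beads (10 ug/mL final each) bridging L3MBTL1 (50 nM) and biotinylated K9-monomethylated H3(1-15) peptide (75 nM), after 30 min compound exposure at room temperature.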
BAZ2B inh = BAZ2B (human) inhibition; AlphaScreen BAZ2B-H3K14Ac peptide displacement; Potency, µM (titrated, usually from 114 µM), for inactives: top-dose activity change, negative = inhibition, actives largely listed as inhibitors; 4.4% of 360,000 active; AID 504333; further: on the % scale 0 is the no-effect control and ±100 the full control effect; nearly all actives have a fitted effect of over 60% in size
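In this displacement format the biotinylated H3(5-23) peptide acetylated at Lys14 serves as ligand at 50 nM, with BAZ2B at 50 nM in PBS pH 7.4 containing 0.01% Tween-20. Donor and acceptor beads are 10 ug/mL final.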
Sfp inh = Sfp phosphopantetheinyl transferase inhibition. AID 1490. Biochemical Sfp PPTase activity, qHTS. Q9F4F7. 3.5% of 310,000 active. Potency, µM, inactives show largest response in the series, negative = inhibition, most hits filed as inhibitors;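 further: the enzyme is Sfp with the accession as filed and its product quenches rhodamine fluorescence; 0% = enzyme reaction without inhibitor and -100% = no enzyme wells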
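Step 1, compound plus 15 nM Sfp-PPTase, 15 min, room temperature. Step 2, add rhodamine-CoA (5 uM) and BHQ-2-YbbR (12.5 uM). Step 3, read 525/598 nm fluorescence at 0 and 30 min.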
JMJD2A Tudor inh = blocks the human JMJD2A Tudor domain; AlphaScreen JMJD2A-Tudor / H3K4me3 peptide binding; AID 504339; 4.4% of 390,000 active; Potency, µM (top dose mostly 114 µM), inactives show at the highest dose activity change, negative = inhibition, hits mostly inhibitors; further: on the % scale 0 is the no-effect control and ±100 the full control effect; nearly all actives have a fitted effect of over 50% in size
G9a inh = G9a (human) methyltransferase inhibition; Q96KQ7; G9a H3K9 monomethylation, AlphaScreen, 2 h; Potency, µM (highest dose often 102 µM), inactives show top-dose activity, negative = inhibition, hits mostly inhibitors; 8.8% of 350,000 active; AID 504332; further: on the % scale 0 is the no-effect control and ±100 the full control effect; nearly all actives have a fitted effect of over 75% in size
Target sequence (Q96KQ7 913-1193 limits assumed): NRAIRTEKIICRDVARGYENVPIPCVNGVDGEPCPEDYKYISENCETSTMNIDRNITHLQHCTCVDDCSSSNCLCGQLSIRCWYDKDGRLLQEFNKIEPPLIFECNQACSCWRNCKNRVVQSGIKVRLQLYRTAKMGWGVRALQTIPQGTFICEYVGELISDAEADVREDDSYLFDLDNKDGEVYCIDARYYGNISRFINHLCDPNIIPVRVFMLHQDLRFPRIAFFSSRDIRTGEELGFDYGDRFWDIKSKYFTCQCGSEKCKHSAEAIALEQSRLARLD
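Methyltransferase reactions run at room temperature for 2 h (20 nM enzyme, 500 nM biotin-H3K9 peptide, 20 uM SAM) after a 15 min compound preincubation; product detected by AlphaScreen beads and anti-H3K9me1 antibody.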
HP1b chromo inh = HP1-beta chromodomain-methylated histone interaction inhibition; 0.56% of 390,000 active; Potency, µM (doses to about 114 µM), without a hit: at the top dose activity change, negative = inhibition, actives largely listed as inhibitors; AID 540317; AlphaScreen HP1-beta / biotin-H3K9me3 peptide binding; P83916; further: nearly all actives have a fitted effect of over 70% in size
Target sequence (P83916 whole entry, looked up): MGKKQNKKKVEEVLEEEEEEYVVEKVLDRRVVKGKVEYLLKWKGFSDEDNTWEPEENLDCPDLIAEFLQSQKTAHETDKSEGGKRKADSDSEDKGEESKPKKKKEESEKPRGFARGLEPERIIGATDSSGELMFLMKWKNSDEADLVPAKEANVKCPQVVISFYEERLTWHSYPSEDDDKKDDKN
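AlphaScreen: HP1-beta (50 nM) preformed 30 min with biotin-H3(1-18)K9me3 peptide (50 nM) in PBS pH 7.4, 0.01% Tween-20. Compound added for 30 min at RT, then streptavidin donor/nickel chelate acceptor beads (10 ug/mL) for 30 min.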
* hit, by the source's call; ? = inconclusive; . = no result given; [ ] = dose if it differs, or a comment. Sampled rows, rich in hits. Any-hit rate of the full collection: about 12%. The call rests on the fitted dose curve; in most records, active means well fitted curve in the direction sought with a large enough effect; inconclusive means small, poorly fitted or top-dose-only effect, or another doubt; inactive means no such curve, though single readings can be large; an effect the other way counts as inactive or inconclusive. Potency means the concentration at half of the fitted maximal effect.

SMILES	L3MBTL1 block	BAZ2B inh	Sfp inh	JMJD2A Tudor inh	G9a inh	HP1b chromo inh
CCS(=O)c1scc(-c2ccc(Cl)cc2)c1C#N (configuration not stated)	2.3%	2.1%	11.3%	-3.0%	50.1µM*	26.8%
Cc1ccc2nc(-c3ccc(NC(=O)CN4C(=O)c5ccccc5C4=O)cc3)sc2c1	4.5%	10.7%	-4.8%	-9.3%	-17.6%[59 µM]	35.4%
CCCOc1ccc(N2C(=O)CC(NCCNc3ccc([N+](=O)[O-])cn3)C2=O)cc1 (configuration not stated)	-0.4%	-26.3%	-7.0%	-18.4%	12.6µM*	32.9%
COc1ccc(N2C(=O)C(CC(=O)Nc3ccc(F)cc3)N(Cc3ccc4c(c3)OCO4)C2=O)cc1 (configuration not stated)	.	-7.4%	.	-16.9%	-7.7%[59 µM]	26.9%
O=C(N/N=C/c1ccc(Cl)cc1Cl)c1ccc(-n2cnnn2)cc1	2.5%	-5.3%	.	-16.5%	1.1%[12.7 µM]	15.7%
CCc1n[nH]c(=S)n1/N=C/c1ccc2c(c1)OCO2	1.7%	-4.0%	-7.7%	4.47µM*	.	9.2%
O=C(NC1CCCCCC1)c1c2c(nc3ccccc13)CCN(Cc1ccccc1)C2	3.9%	-5.4%	4.3%	-9.9%	1.41µM*	27.7%
CCOc1ccccc1NC(=O)C1CCN(S(=O)(=O)c2ccc3[nH]c(=O)oc3c2)CC1	.	-7.2%	.	-18.0%	?	20.1%
COc1ccc(C2CC(c3ccc(Br)cc3)=NN2C(=S)Nc2ccccc2)cc1 (configuration not stated)	-19.4%	?	-8.3%	-28.9%	2µM*	-22.2%
C/C(CCC(=O)OC[C@@H]1O[C@H](C#Cc2ccccc2)C=C[C@@H]1Oc1ccc(C)cc1)=N/O[C@@H](C)c1cc(-c2c(C)cc(C)cc2C)no1	.	.	-6.8%	.	.	.
COc1ccc(NC2=NC(=S)N(c3ccccc3C)C23CCCCC3)cc1	.	-34.1%	-9.5%	-6.4%	?	50.0%
CCc1ccccc1N1CC23C=CC(O2)C(C(=O)O)C3C1=O (configuration not stated)	46.7%	-4.9%	14.4%	22.4µM*	-22.8%[59 µM]	10.5%
COC(=O)CCC(=O)NC(=S)Nc1sc(C)c(C)c1C(N)=O	9.6%	5.2%	-23.4%	-25.3%	8.91µM*	1.5%
COc1ccc2c(c1)c1c(c(=O)n(-c3ccc(C)cc3)c(=O)n1CC(=O)N1CCCC1)n2C	.	-31.7%	.	-8.3%	-6.7%[59 µM]	34.8%
COc1ccc(CCNC(=O)CCc2c(C)nc3cc(-c4ccccc4OC)nn3c2C)c(OC)c1	.	-19.6%	.	-21.2%	0.6%[59 µM]	14.5%
COc1ccc(Nc2nc(NCC3CCCO3)c3ccccc3n2)c(OC)c1 (configuration not stated)	?	?	15.4%	?	44.7µM*	-5.1%
O=C(Nc1ccc(NC(=S)NC(=O)c2cccs2)cc1)c1ccco1	-18.2%	-30.8%	-25.5%	-22.5%	50.1µM*	18.3%
CCCOC(=O)C(=O)NNc1ccccc1	.	6.5%	-18.1%	3.0%	39.8µM*	22.7%
CCc1ccc(NC(=O)CN2CCCN(Cc3cccc(Cl)c3)S2(=O)=O)cc1	.	-7.6%	.	-3.4%	-5.7%[59 µM]	16.0%
CCOC(=O)c1cnc(SC2CC(=O)N(c3ccccc3)C2=O)nc1N (configuration not stated)	-4.1%	5.0%	5.7%	2.9%	?	45.6%
CCSc1ccccc1C(=O)NCc1cccnc1	3.9%	-12.1%	-4.1%	-15.8%	8.91µM*	20.6%
Nn1c(COc2cccc(Br)c2)nnc1SCC(=O)N1CCc2ccccc2C1	-2.7%	-10.3%	-0.2%	-15.7%	39.8µM*	52.3%
Cc1ccc(C)c(N2CCN(S(=O)(=O)c3cc(-c4cc(C)no4)ccc3C)CC2)c1	.	-7.1%	.	-16.2%	-7.1%[59 µM]	26.1%
COc1ccc(NC(=O)N(C)C[C@H]2Oc3ccc(NC(=O)Cc4ccccc4)cc3CC(=O)N([C@H](C)CO)C[C@H]2C)cc1	-5.4%	.	.	-6.3%	.	14.8%
Cc1cccc(-c2c3c(=O)n(C)c(=O)n(C)c3cn2CCO)c1	-1.6%	7.9%	-16.3%	-15.6%	22.4µM*	47.8%
SMILES	L3MBTL1 block	BAZ2B inh	Sfp inh	JMJD2A Tudor inh	G9a inh	HP1b chromo inh
COc1cc(C(=O)Nc2nnc(CC(C)(C)C)s2)cc(OC)c1OC	.	0.4%	.	0.3%	?	40.6%
COc1ccc(-c2cc(=O)oc3c(C)c(O)c(CN(C)C)cc23)cc1	-0.8%	-8.8%	-6.6%	22.4µM*	-9.6%[12.7 µM]	2.3%
O=S(=O)(c1ccccc1)c1nc(-c2ccco2)oc1N1CCCCCC1	-28.4%	39.8µM*	63.1µM*	-30.8%[11.4 µM]	?	8.91µM*
O=C(CSc1nnc(-c2cccnc2)n1-c1ccccc1)NCc1ccc2c(c1)OCO2	-1.8%	-7.4%	8.4%	-22.3%	?	56.1%
CC1CCC2C(C1)c1sc(=O)[nH]c1SC2(C)C (configuration not stated)	-8.3%	?	7.9%	?	50.1µM*	-0.1%
O=S(=O)(Nc1nnc(C2CC2)s1)c1ccccc1	.	-13.2%	-20.0%	-2.3%	50.1µM*	48.4%
CSc1ccccc1NC(=O)CN(C)CC(=O)Nc1ccc(N2CCOCC2)cc1	.	-21.3%	-17.9%	-1.9%	22.5%[59 µM]	39.5%
O=C(O)c1cc(S(=O)(=O)Nc2cccc3ccccc23)c(Cl)cc1Cl	.	-38.3%	-12.3%	79.4µM*	56.2µM*	-12.5%
CN1c2ccccc2C(C)(C)C12CC(CCl)=NO2 (configuration not stated)	4.8%	-6.1%	-7.8%	-20.7%	-10.3%[2.33 µM]	22.6%
CCOC(=O)c1ccc(-c2ccc(/C=N/NC(=O)CN(c3cccc(C)c3)S(C)(=O)=O)o2)cc1	-9.4%	-35.2%	9.9%	-19.0%	7.94µM*	26.1%
CN(c1ccccc1)c1ccc(/C=C(/CCC(=O)O)c2nc3ccccc3s2)cc1[N+](=O)[O-]	.	.	.	22.4µM*	.	?
CN(C)c1cccc(NC2=CC(=[N+]3CCOCC3)CC(C)(C)C2)c1	.	?	-0.9%	89.1µM*	11.2µM*	-6.9%
Cc1cccc(OCC(=O)Nc2ccc3nc(Nc4cccc(Cl)c4)cc(C)c3c2)c1	.	3.3%	.	4.0%	-1.7%[59 µM]	37.1%
CCC(C)N1CCC2(CC1)N=c1c(c3c4c5c(C)c(O)c3c(O)c1=NC(=O)C(C)=CC=C[C@H](C)[C@H](O)[C@@H](C)[C@@H](O)[C@@H](C)[C@H](OC(C)=O)[C@H](C)[C@@H](OC)C=CO[C@@](C)(O5)C4=O)N2 (some centres not stated)	-12.2%	50.1µM*	.	?	?	-23.6%
CCOC(=O)CN1C(=O)S/C(=C/c2ccco2)C1=O	-2.1%	?	27.8%	2.8%	?	23.6%
CCOC(=O)C1=C(C)N(c2ccccc2)C(=O)C1CC(=O)O (configuration not stated)	2.6%	4.4%	11.3%	4.7%	17.8µM*	48.7%
Cc1c(Cl)cccc1NC(=S)Nn1cnnc1	-12.0%	?	22.4µM*	-28.5%	8.91µM*	-15.8%
Nc1cccc(Nc2ncnc3ccccc23)c1	0.6%[2.29 µM]	50.1µM*	?	4.4%	-14.3%[0.501 µM]	20.3%
Cc1ccc(-c2cc(C(=O)Oc3ccccc3)c3cc(C)ccc3n2)cc1	.	-1.0%	.	19.0%	-2.7%[59 µM]	70.6%
Nc1[nH]c(=S)[nH]c(=O)c1-c1ccccc1	5.2%	0.5%	-74.6%	35.5µM*	?	-28.1%
O=C1CSC2(CCN(CCCN3c4ccccc4Sc4ccc(Cl)cc43)CC2)N1	.	.	-13.9%	.	17.8µM*	.
